Assay results reported in PubChem BioAssay (NCI).
This is part of a sample that, as a whole, favours compounds with a hit. Of some 79,000 tested, about 15% had one in any assay. No stated cut-off is given here; in the data, active means growth inhibition above about 70%; inactive means the rest.

Key:
[1] = NCI Yeast Anticancer Drug Screen. Data for the rad50 strain (AID 155);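 further: 0% = growth of vehicle-only cultures of the same strain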; settings: S. cerevisiae rad50 strain growth inhibition, hits give high values; at 50.0 µM unless noted
Procedure, shortened: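 Vehicle-treated cultures provide the reference for the growth inhibition reported for compound-exposed, repair-deficient yeast.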

[2] = NCI Yeast Anticancer Drug Screen. Data for the mec2-1 strain (AID 157); settings: S. cerevisiae mec2-1 strain, hits give high values; at 50.0 µM unless noted
Procedure, shortened: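 Strain: mec2-1 (DNA repair/cell cycle alteration). Compound exposure, then growth measured; inhibition expressed relative to vehicle.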

[3] = NCI Yeast Anticancer Drug Screen. Data for the sgs1 mgt1 strain (AID 161);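 further: 0% = growth of cultures given vehicle only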; settings: S. cerevisiae sgs1 mgt1 strain, hits give high values; at 50.0 µM unless noted
Procedure, shortened: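 Read-out: growth inhibition vs vehicle controls. Cells: mutant yeast strain deficient in DNA damage repair.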

[4] = NCI Yeast Anticancer Drug Screen. Data for the cln2 rad14 strain (AID 165);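 further: 0% = growth equal to vehicle treated cultures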; settings: S. cerevisiae cln2 rad14 strain, hits give high values; at 50.0 µM unless noted
Procedure, shortened: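 Compounds are applied to the cln2 rad14 yeast strain, and growth is then compared with that of vehicle-treated cultures to give inhibition.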

[5] = NCI Yeast Anticancer Drug Screen. Data for the bub3 strain (AID 167); settings: S. cerevisiae bub3 mutant strain, hits give high values; at 50.0 µM unless noted
Procedure, shortened: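 Mutant yeast screening strain plus compound; vehicle-treated cultures serve as the 0% inhibition reference.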

[6] = NCI Yeast Anticancer Drug Screen. Data for the mlh1 rad18 strain (AID 175); settings: S. cerevisiae mlh1 rad18 strain growth inhibition, hits give high values; at 50.0 µM unless noted
Procedure, shortened: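 Read-out is yeast growth inhibition, calculated against vehicle-only controls. The compound was applied to a strain engineered with DNA damage repair alterations.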

Measured: growth inhibition

CCN(CC)CCNc1ccc(COC(=O)NC)c2sc3ccccc3c(=O)c12
inactive: [1] 3.9% | [2] -2.4% | [3] -8.3% | [4] -12.2% | [5] -17.4% | [6] -58.9%

CC1(C)C(=O)C=C(c2ccccc2)C1(O)c1ccccc1 (stereo not given)
inactive: [1] -9.45% | [2] -29.9% | [3] 16.9% | [4] 5.35% | [5] 22.4% | [6] -38.5%

O=C(O)C1C2CC=CCC21 (stereo not given)
inactive: [1] 13.4% | [2] 4.5% | [3] 11.8% | [4] 8.85% | [5] 12.2% | [6] 16.6%

CC(C)NC(=O)OCc1c(COC(=O)NC(C)C)c2n(c1Br)CCC2
inactive: [1] 32.8% | [2] 26.1% | [3] -9.6% | [4] 16.9% | [5] 0.2% | [6] -51.4%

C=C(C#N)CSc1c(Cl)c(Cl)c(Cl)c(Cl)c1Cl
inactive: [1] 34.5% | [2] 13% | [3] 9.2% | [4] 17.7% | [5] 16.8% | [6] 62.6%

Cc1nc2ccc(Br)cc2c(=O)n1-c1ccc(-c2n[nH]c(=S)n2-c2ccccc2)cc1
inactive: [1] 14% | [2] 13.2% | [3] 13.4% | [4] -27.9% | [5] 6.8% | [6] 42.4%

COC(=O)C1Cc2c([nH]c3ccccc23)C=N1 (stereo not given)
inactive: [1] 65.3% | [2] 31.2% | [3] 55% | [4] 45.5% | [5] 14.8% | [6] 62.6%

CC1(C)Oc2ccccc2OC1O (stereo not given)
inactive: [1] 1.5% | [2] 0.85% | [3] -1.75% | [4] -14.7% | [5] -10.2% | [6] 3%

O=C(c1ccccc1)N1CCC(Nc2nccs2)O1 (stereo not given)
inactive: [1] -37.4% | [2] -26.1% | [3] -11.4% | [4] -9.75% | [5] -8.15% | [6] -2.35%

Nc1cc([N+](=O)[O-])ccc1C(=O)O
inactive: [1] 15.2% | [2] 0.05% | [3] -11.4% | [4] -3.1% | [5] 2.65% | [6] -14.3%

COc1cccc(/C=C/C(C)=N/NC(N)=O)c1
inactive: [1] 6.5% | [2] 0.25% | [3] 5.5% | [4] -7.1% | [5] 6.35% | [6] 8.65%

N#C/C(=C\c1cc(Cl)cc(Cl)c1O)c1nc2ccccc2[nH]1
inactive: [1] 43% | [2] 13.7% | [3] 38.4% | [4] 11.5% | [5] 26.9% | [6] 5.65%

O=S(=O)([O-])[O-].O=c1[nH]cnc2[nH]ncc12.O=c1[nH]cnc2[nH]ncc12.[Zn+2]
inactive: [1] -26.2% | [2] 4.15% | [3] -15.9% | [4] 3.65% | [5] -20.8% | [6] -17.6%

O=[N+]([O-])c1cccc(C2=NN(c3ccccc3)C3c4cc(Br)ccc4OCC23)c1 (stereo not given)
inactive: [1] -10.8% | [2] -18.4% | [3] -17.6% | [4] 2.45% | [5] 10.2% | [6] -31.7%

CCOC(=O)c1c(C(=O)OCC)c2cccn2c2c1cnn2-c1ccccc1
inactive: [1] -0.85% | [2] 1.65% | [3] 5.1% | [4] 5.55% | [5] -20.8% | [6] -2.55%

CC(C)=C(Nc1ccccc1)NC(C)C
inactive: [1] 47.4% | [2] -19.1% | [3] -28.4% | [4] -16.2% | [5] -40.6% | [6] -3.15%

O=C(O)c1ccccc1Br
inactive: [1] 1.1% | [2] 5.4% | [3] -13.6% | [4] -6.95% | [5] -17.4% | [6] -3.35%

COC(=O)c1ccc2c(c1)CC1(C2)Cc2cc3c(cc2C1)CCC3
inactive: [1] -19.4% | [2] -19.9% | [3] -17.5% | [4] 9.95% | [5] 12.8% | [6] -12.5%

COC1C(CO)OC(O)C(O)C1O (stereo not given)
inactive: [1] -6.75% | [2] 2.25% | [3] -5.2% | [4] -5.45% | [5] -6.9% | [6] 4%

O=C(O)C(=O)Nc1ccccc1
inactive: [1] -4.45% | [2] -15.5% | [3] -5.5% | [4] -34.8% | [5] 1.65% | [6] -5.8%

CN(C)C[C@@H]1C2C=CC(C2)[C@@H]1CO (stereo not given in full)
inactive: [1] -6.5% | [2] 4.55% | [3] -0.9% | [4] 4.95% | [5] 2.25% | [6] -10.6%

COc1ccc(C=O)cc1OCc1ccccc1
inactive: [1] -10.2% | [2] -29.4% | [3] -3.15% | [4] -7.35% | [5] -18.2% | [6] 7.55%

CC(=O)CCC(C)C1CCC2C3CCC4CCCCC4(C)C3CCC12C (stereo not given)
inactive: [1] 7.4% | [2] -3.05% | [3] -7.75% | [4] 13.8% | [5] -2.15% | [6] -1.8%

Clc1ccccc1NN(Cc1ccncc1)c1ccccc1Cl
inactive: [1] 55.6% | [2] 23.1% | [3] 23.7% | [4] 26.9% | [5] 34.1% | [6] 53.1%

O=C1CN(c2cccc(C(F)(F)F)c2)C(=O)CN1/N=C/c1ccc[nH]1
inactive: [1] -27.7% | [2] -3.25% | [3] 9.45% | [4] 15.8% | [5] -7.1% | [6] -5.4%

COC(C(=O)Nc1ccc(C)cc1)(c1ccccc1)c1ccccc1
inactive: [1] 7.4% | [2] 7.45% | [3] -7.55% | [4] 0.65% | [5] 12.9% | [6] 23.8%

COc1cc(N=C=S)ccc1NC(=O)c1cc(Br)cc(Br)c1O
inactive: [1] 55.9% | [2] 39.4% | [3] 46.6% | [4] 31.2% | [5] 1.15% | [6] 45%

C=CSS/C(=C/N(C=O)Cc1cnc(C)nc1N)CCO
inactive: [1] -10.6% | [2] -33.5% | [3] -18.9% | [4] 1.85% | [5] -17.1% | [6] -10%

Cc1c(C(=O)CC(=O)C(=O)Nc2ccc(Cl)c(Cl)c2)[n+](=O)c2ccccc2n1[O-]
inactive: [1] 12.6% | [2] 16.9% | [3] -16.1% | [4] 34.5% | [5] 19.4% | [6] 20.2%

C=CCC1(CN(C)C)CC/C(=C\c2cc(OC)c(OC)c(OC)c2)C1=O (stereo not given)
inactive: [1] -8.7% | [2] -3.15% | [3] -26% | [4] -4.65% | [5] -9.85% | [6] 20.2%

CCOC(=O)CCN(CCC(=O)OCC)N(C)C
inactive: [1] 2.55% | [2] -6.45% | [3] -4.6% | [4] -8.85% | [5] 5.8% | [6] 2.8%

N#CNc1nc(N)c(-c2ccc(Cl)cc2)c(C(=O)Nc2nccs2)n1
inactive: [1] -8.85% | [2] -10.9% | [3] 3.25% | [4] 1.5% | [5] -7.75% | [6] -12.6%

O=C(N/N=C/c1ccc(Cl)cc1)c1cccc([N+](=O)[O-])c1
inactive: [1] -1.5% | [2] 7.7% | [3] -3.6% | [4] 4.25% | [5] 8.35% | [6] -5.7%

CCOC(=O)CC1(N)CC2c3ccccc3OC(=O)C2C(=O)N1 (stereo not given)
inactive: [1] 10.6% | [2] 15.1% | [3] 6.15% | [4] 0.45% | [5] -2.8% | [6] -33.6%

OCCN/N=C/c1ccncc1
inactive: [1] -4.35% | [2] -52.2% | [3] -20.2% | [4] 15.2% | [5] -14.3% | [6] 23.8%

COc1cc(C=O)c(Cl)cc1OC(C)=O
inactive: [1] 32.9% | [2] 21.9% | [3] 36.4% | [4] 32.8% | [5] -10.1% | [6] 27.9%

Nc1cc(C(=O)O)[nH]c(=O)n1
inactive: [1] -23.7% | [2] -18.4% | [3] -20.2% | [4] -70.2% | [5] -18.9% | [6] -10.3%

O=C(Oc1cccc(OC(=O)c2ccccc2O)c1)c1ccccc1O
inactive: [1] -1.05% | [2] -7.95% | [3] 9.8% | [4] -30.8% | [5] 25.9% | [6] -5.35%

Cc1ccc(C)c(N=Nc2c(C)nc(N)nc2C)c1
inactive: [1] 1.8% | [2] -10.2% | [3] -9.45% | [4] -34.2% | [5] -22.1% | [6] -3.05%

OCC1OC(n2cnc3c(/C=C(/O)c4ccccc4)ncnc32)C(O)C1O (stereo not given)
inactive: [1] -32.6% | [2] -27% | [3] 0.35% | [4] -13.5% | [5] -27.1% | [6] 5.35%
